Measured values taken from PubChem BioAssay AID1159580 (chemical genetic matrix, 2015).
“And” between values parts separate entries of the source, which are not always exact repeats. Identical values can stand only once. In all, about 5,500 compounds went through this assay and about 2,000 (36%) were called active. Another 18% or so got no clear call; they are omitted. Cut-off read from the data, not from the text of the source: active = normalized growth mostly below about 0.91 (no sharp cut-off); inconclusive = no clear call, values can overlap the other calls; inactive = mostly above about 0.92. This is one part of the list.

Test: chemical genetic growth profiling, strain panel (AID 1159580);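 note: tested at 20 µM; growth read once vehicle control cultures reached saturation at 30 °C; 1 = growth at the plate median or of vehicle wells; lower values mean less growth of the strain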
Conditions: S. cerevisiae deletion strains, growth OD

Measured: normalized growth

COc1cc([C@@H]2c3cc4c(cc3C(OC3O[C@@H]5COC(C)O[C@H]5[C@H](O)[C@H]3O)C3COC(=O)[C@@H]32)OCO4)cc(OC)c1O (some centres undefined)
inactive: locus YAL021C, strain ccr4, stronger effect = lower value 1.03 | locus YAL026C, strain drs2, stronger effect = lower value 1.05 | locus YAL030W, strain snc1, stronger effect = lower value 1.05 | locus YBL061C, strain skt5, stronger effect = lower value 1.02 | locus YBR009C, strain hhf1, stronger effect = lower value 1.01 | locus YBR021W, strain FUR4, stronger effect = lower value 0.961 | locus YBR023C, strain chs3, stronger effect = lower value 1.03 | locus YBR171W, strain sec66, stronger effect = lower value 1.07 | locus YBR229C, strain ROT2, stronger effect = lower value 1.01 | locus YBR231C, strain swc5, stronger effect = lower value 1.03 | locus YBR279W, strain paf1, stronger effect = lower value 1.02 | locus YCL011C, strain gbp2, stronger effect = lower value 1.04 | locus YCL016C, strain dcc1, stronger effect = lower value 1.02 | locus YCL029C, strain bik1, stronger effect = lower value 0.989 | locus YCL069W, strain vba3, stronger effect = lower value 1.05 | locus YCR088W, strain abp1, stronger effect = lower value 1.04 | locus YDL005C, strain med2, stronger effect = lower value 1.02 | locus YDL035C, strain GPR1, stronger effect = lower value 0.996 | locus YDL040C, strain nat1, stronger effect = lower value 1.03 | locus YDL074C, strain BRE1, stronger effect = lower value 0.947 | locus YDL101C, strain DUN1, stronger effect = lower value 1 | locus YDL134C, strain PPH21, stronger effect = lower value 1.01 | locus YDL185W, strain tfp1, stronger effect = lower value 0.979 | locus YDL192W, strain arf1, stronger effect = lower value 0.991 | locus YDR001C, strain nth1, stronger effect = lower value 1.02 | locus YDR069C, strain doa4, stronger effect = lower value 1.04 | locus YDR101C, strain arx1, stronger effect = lower value 0.981 | locus YDR137W, strain rgp1, stronger effect = lower value 1.06 | locus YDR159W, strain sac3, stronger effect = lower value 0.987 | locus YDR162C, strain NBP2, stronger effect = lower value 1.03 | locus YDR195W, strain ref2 1.03 | locus YDR297W, strain sur2, stronger effect = lower value 1.02 | locus YDR318W, strain mcm21, stronger effect = lower value 1.01 | locus YDR334W, strain swr1, stronger effect = lower value 1.06 | locus YDR335W, strain msn5, stronger effect = lower value 1.05 | locus YDR388W, stronger effect = lower value 1 | locus YDR392W, strain spt3, stronger effect = lower value 0.948 | locus YDR502C, strain sam2, stronger effect = lower value 0.974 | locus YEL003W, strain gim4, stronger effect = lower value 1.04 | locus YEL037C, strain rad23, stronger effect = lower value 1.05 | locus YEL061C, strain CIN8 (second series), stronger effect = lower value 1.03 | locus YEL061C, strain CIN8, stronger effect = lower value 1.01 | locus YER015W, strain faa2, stronger effect = lower value 1.03 | locus YER016W, strain bim1, stronger effect = lower value 1.03 | locus YER110C, stronger effect = lower value 0.993 | locus YER111C, strain swi4, stronger effect = lower value 1.03 | locus YER155C, strain BEM2 (second series), stronger effect = lower value 1.05 | locus YER155C, strain BEM2, stronger effect = lower value 0.981 | locus YER167W, strain BCK2, stronger effect = lower value 0.998 | locus YFR010W, strain ubp6, stronger effect = lower value 1.02 | locus YGL078C, strain dbp3, stronger effect = lower value 0.976 | locus YGL086W, strain mad1, stronger effect = lower value 0.965 | locus YGL167C, strain pmr1, stronger effect = lower value 1.05 | locus YGL173C, strain kem1, stronger effect = lower value 1.02 | locus YGL227W, strain vid30, stronger effect = lower value 1.03 | locus YGL240W, strain doc1, stronger effect = lower value 0.994 | locus YGL248W, strain PDE1, stronger effect = lower value 1.01 | locus YGL253W, strain hxk2, stronger effect = lower value 1.05 | locus YGR078C, strain PAC10, stronger effect = lower value 1.01 | locus YGR135W, strain pre9, stronger effect = lower value 1.02 | locus YGR252W, strain gcn5, stronger effect = lower value 1.02 | locus YHR013C, strain ard1, stronger effect = lower value 1.04 | locus YHR027C, strain rpn1, stronger effect = lower value 1.01 | locus YHR030C, strain SLT2, stronger effect = lower value 0.998 and 1.06 | locus YHR079C, strain IRE1 (second series), stronger effect = lower value 0.992 | locus YHR079C, strain IRE1, stronger effect = lower value 1.12 | locus YHR094C, strain hxt1, stronger effect = lower value 0.995 | locus YHR129C, strain ARP1, stronger effect = lower value 0.998 | locus YHR142W, strain chs7, stronger effect = lower value 1.06 | locus YHR200W, strain rpn10, stronger effect = lower value 1 | locus YIL066C, strain RNR3, stronger effect = lower value 0.997 | locus YIL073C, strain SPO22, stronger effect = lower value 0.958 | locus YIL125W, strain kgd1, stronger effect = lower value 0.997 | locus YIR030C, strain dcg1, stronger effect = lower value 0.995 | locus YJL092W, strain hpr5, stronger effect = lower value 1.04 | locus YJL095W, strain BCK1 (second series), stronger effect = lower value 1.03 | locus YJL095W, strain BCK1, stronger effect = lower value 1.03 and 1.06 | locus YJL115W, strain asf1, stronger effect = lower value 1.04 | locus YJL129C, strain trk1, stronger effect = lower value 1.05 | locus YJL134W, strain LCB3, stronger effect = lower value 0.998 | locus YJL154C, strain vps35, stronger effect = lower value 1.02 | locus YJL164C, strain tpk1, stronger effect = lower value 1.05 | locus YJL166W, strain qcr8, stronger effect = lower value 1.02 | locus YJL168C, strain set2, stronger effect = lower value 0.998 | locus YJL187C, strain SWE1 (second series), stronger effect = lower value 1 | locus YJR043C, strain POL32, stronger effect = lower value 0.992 | locus YJR066W, strain TOR1, stronger effect = lower value 0.995 | locus YKL009W, strain mrt4, stronger effect = lower value 1.06 | locus YKL068W, stronger effect = lower value 0.995 | locus YKL085W, strain MDH1 (second series), stronger effect = lower value 1.01 | locus YKL085W, strain MDH1, stronger effect = lower value 1.01 | locus YKL160W, strain elf1, stronger effect = lower value 1.02 | locus YKL190W, strain CNB1, stronger effect = lower value 1.02 | locus YKR001C, strain vps1, stronger effect = lower value 1.01 | locus YKR026C, strain gcn3, stronger effect = lower value 1.04 | locus YKR091W, strain srl3, stronger effect = lower value 1.03 | locus YLL001W, strain dnm1, stronger effect = lower value 1.04 | locus YLL026W, stronger effect = lower value 1.04 | locus YLL041C, strain sdh2, stronger effect = lower value 1.02 | locus YLR027C, strain aat2, stronger effect = lower value 1.05 | locus YLR039C, strain RIC1, stronger effect = lower value 1.01 | locus YLR058C, strain SHM2, stronger effect = lower value 1.02 | locus YLR102C, strain apc9, stronger effect = lower value 0.999 | locus YLR113W, strain HOG1, stronger effect = lower value 1.06 | locus YLR221C, strain rsa3, stronger effect = lower value 1.04 | locus YLR258W, strain gsy2, stronger effect = lower value 1.03 | locus YLR262C, strain YPT6 (second series), stronger effect = lower value 1.05 | locus YLR262C, strain YPT6, stronger effect = lower value 1.01 | locus YLR268W, strain sec22, stronger effect = lower value 0.957 | locus YLR320W, strain mms22, stronger effect = lower value 1 | locus YLR330W, strain CHS5, stronger effect = lower value 1.02 | locus YLR342W, strain FKS1 (second series), stronger effect = lower value 1.01 | locus YLR342W, strain FKS1, stronger effect = lower value 1.02 | locus YLR357W, strain rsc2, stronger effect = lower value 1.04 | locus YLR370C, strain arc18, stronger effect = lower value 1.04 | locus YLR371W, strain rom2, stronger effect = lower value 0.979 | locus YLR384C, strain iki3, stronger effect = lower value 1.02 | locus YLR418C, strain cdc73, stronger effect = lower value 0.998 | locus YML016C, strain PPZ1, stronger effect = lower value 0.999 | locus YML032C, strain rad52, stronger effect = lower value 0.982 | locus YML120C, strain ndi1, stronger effect = lower value 1.03 | locus YML124C, strain tub3, stronger effect = lower value 0.996 | locus YMR058W, strain fet3, stronger effect = lower value 1.02 | locus YMR078C, strain ctf18, stronger effect = lower value 0.996 | locus YMR125W, strain sto1, stronger effect = lower value 1.07 | locus YMR129W, stronger effect = lower value 1.04 | locus YMR205C, strain PFK2, stronger effect = lower value 1.02 | locus YMR223W, strain ubp8, stronger effect = lower value 1 | locus YMR231W, strain pep5, stronger effect = lower value 1.03 | locus YMR307W, strain GAS1, stronger effect = lower value 1.06 | locus YNL067W, strain RPL9B, stronger effect = lower value 1.01 | locus YNL071W, strain lat1, stronger effect = lower value 1.04 | locus YNL153C, strain GIM3, stronger effect = lower value 1.02 | locus YNL183C, strain NPR1, stronger effect = lower value 0.995 | locus YNL209W, strain ssb2, stronger effect = lower value 1.03 | locus YNL233W, strain BNI4, stronger effect = lower value 0.991 | locus YNL248C, strain rpa49, stronger effect = lower value 1.02 | locus YNL250W, strain rad50, stronger effect = lower value 0.96 | locus YNL271C, strain bni1, stronger effect = lower value 0.984 | locus YNL298W, strain CLA4, stronger effect = lower value 0.994 | locus YNL307C, strain MCK1, stronger effect = lower value 0.996 | locus YNL322C, strain KRE1 (second series), stronger effect = lower value 1.03 | locus YNL322C, strain KRE1, stronger effect = lower value 1.01 | locus YNR049C, strain mso1, stronger effect = lower value 1.03 | locus YNR052C, strain pop2, stronger effect = lower value 0.985 | locus YOL012C, strain htz1 0.834 | locus YOL147C, strain pex11, stronger effect = lower value 1 | locus YOR001W, strain rrp6, stronger effect = lower value 1.03 | locus YOR061W, strain CKA2, stronger effect = lower value 0.996 | locus YOR069W, strain VPS5, stronger effect = lower value 0.991 | locus YOR070C, strain gyp1, stronger effect = lower value 1.04 | locus YOR080W, strain dia2, stronger effect = lower value 1.02 | locus YOR083W, strain WHI5, stronger effect = lower value 0.979 | locus YOR106W, strain vam3, stronger effect = lower value 1.04 | locus YOR136W, strain idh2, stronger effect = lower value 0.971 | locus YOR144C, strain elg1, stronger effect = lower value 0.998 | locus YOR184W, strain ser1, stronger effect = lower value 1 | locus YOR231W, strain MKK1, stronger effect = lower value 1.05 | locus YOR265W, strain rbl2, stronger effect = lower value 1.01 | locus YOR270C, strain vph1, stronger effect = lower value 1.15 | locus YOR290C, strain snf2, stronger effect = lower value 1.04 | locus YOR316C, strain cot1, stronger effect = lower value 0.997 | locus YPL051W, strain arl3, stronger effect = lower value 1.04 | locus YPL055C, strain LGE1, stronger effect = lower value 1.01 | locus YPL078C, strain atp4, stronger effect = lower value 1.04 | locus YPL106C, strain sse1, stronger effect = lower value 1.07 | locus YPL240C, strain hsp82, stronger effect = lower value 1.02 | locus YPL241C, strain CIN2, stronger effect = lower value 1.01 | locus YPL256C, strain CLN2, stronger effect = lower value 1.08 | locus YPR119W, strain clb2, stronger effect = lower value 0.998 | locus YPR141C, strain kar3, stronger effect = lower value 0.99 | locus YPR163C, strain tif3, stronger effect = lower value 0.985 | locus YPR167C, strain met16, stronger effect = lower value 1.01 | strain wtn01, stronger effect = lower value 0.97
